From article PMC7826789 (International Journal of Molecular Sciences, 2021) come the findings set out here.
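Note: KINOMEscan scanMAX binding as percent activity remaining versus control; lower means stronger binding.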

The test system of the first experiment is FLT1. The following applies: Compound Concentration (nM):1000.
As for `COc1ccccc1-c1cc(/C=C2\C(=O)Nc3ncc(Br)cc32)cc(Br)c1O` [GW442130X], the “Percent Control” value stood at 100%.
Turning to `NS(=O)(=O)c1ccc(N/N=C2\C(=O)Nc3ccc(C(=O)NCCc4c[nH]cn4)cc32)cc1` [GW300660X], the “Percent Control” value turned out to be 100%.
The same measure, in the same setting: the same measure for `NS(=O)(=O)c1ccc(N/N=C2\C(=O)Nc3ccc(C(=O)NCc4ccncc4)cc32)cc1` [GW300657X]: 80%.
The same measure, in the same setting: for `NS(=O)(=O)c1ccc(N/N=C2\C(=O)Nc3ccc(Cl)cc32)cc1` [GW280670X] the value was 100%.
The same measure, in the same setting: for `Cl.O=S1CCN(Cc2ccc(-c3ccc4ncnc(Nc5ccc(OCc6ccccc6)c(F)c5)c4c3)o2)CC1` [GW576924A] the value was 100%; for `NS(=O)(=O)c1ccc(N/N=C2\C(=O)Nc3ccc(-c4cnco4)cc32)cc1` [GW276655], 80%; for `COc1cccc(-c2c[nH]c3c(N/N=C/c4ccncc4)ncnc23)c1` [GW814408X], 83%.

Another experiment deals with FLT3(D835H). Conditions: Compound Concentration (nM):1000.
With `CN(C)CCNC(=O)Nc1ccc(N(C)c2ccnc(Nc3ccc(CS(C)(=O)=O)cc3)n2)cc1.Cl` [GW830900A], the “Percent Control” value came out at 32%.
On the same count and under the same terms, the same measure for `C/C(Nc1ccc(S(N)(=O)=O)cc1)=C1/C(=O)Nc2ccccc21` [GW335962X]: 87%; for `Cc1cc(O)cc(C)c1/C=C/c1cncc(C(N)=O)c1` [GW435821X]: 77%.
Still for that read-out and setting: the same measure for `COc1cc(C)c(N(C)C(=O)CN(C)C)cc1Nc1nc(Nc2cccc(F)c2C(N)=O)c2cc[nH]c2n1` [GSK2219385]: 85%.
Same read-out and setting: the same measure for `COC(=O)Nc1nc2ccc(Oc3ccc(NC(=O)Nc4cc(C(F)(F)F)ccc4F)cc3)cc2s1.Cl` [GW693917A]: 2.3%; for `NS(=O)(=O)c1ccc(Nc2ncc(-c3ccccc3)o2)cc1` [GW572399X]: 70%; for `CN(C)c1cc2c(Nc3ccc4c(cnn4Cc4ccccc4)c3)ncnc2cn1` [GW282974X]: 85%.
For the molecule `CCc1ccc(Oc2nccc(-c3c(-c4ccc(F)cc4)ncn3C3CCNCC3)n2)cc1` [SB-242719], the “Percent Control” value is given as 88%.
Turning to `Nc1ncnc2occ(-c3ccc(NC(=O)Nc4cc(C(F)(F)F)ccc4F)cc3)c12` [GW770249X], the “Percent Control” value is given as 0.9%.
On the same count and under the same terms, the same measure for `CN1CCN(C(=O)c2ccc(NC(=O)Nc3ccc(N(C)c4ccnc(Nc5ccc(CS(C)(=O)=O)cc5)n4)cc3)cc2)CC1.Cl` [GW830263A]: 0.8%; for `COc1cc2ncn(-c3cc(O[C@H](C)c4ccccc4Cl)c(C(N)=O)s3)c2cc1OC` [GSK237701A]: 11%.
Consider `COc1ccc(COc2ccc(Cc3cnc(N)nc3N)cc2OC)cc1` [GW632580X], for which the “Percent Control” value is recorded as 100%.
The same measure, in the same setting: for `CCn1c(-c2nonc2N)nc2c(C#CC(C)(C)O)nc(OCCNC)cc21.Cl` [GSK949675] the value was 43%; for `COc1cc(/C=N/Nc2ncnc3[nH]ncc23)ccc1O` [GW578748X], 25%.
Same read-out and setting: the same measure for `COc1cc(N2CCN(C(C)C)CC2)ccc1Nc1nc(Nc2ccc(F)cc2C(=O)NC[C@@H](O)CO)c2cc[nH]c2n1` [GSK1392956A]: 100%; for `Cl.c1ccc(Cc2nc3ccc(Nc4ncnc5ccccc45)cc3[nH]2)cc1` [GR269666A]: 100%.
For the molecule `C[C@@H](Oc1cc(-n2cnc3ccc(OC4CCN(C)CC4)cc32)sc1C(N)=O)c1ccccc1Cl` [GSK579289A], the “Percent Control” value is recorded as 9.4%.
On the same count and under the same terms, the same measure for `CC1=C(C(=O)Nc2ccc3[nH]ncc3c2)C(c2ccc(Cl)c(Cl)c2)CC(=O)N1` (stereo not drawn) [GSK299115A]: 100%; for `COc1cccc(-n2ncc3c(N/N=C/c4ccncc4)ncnc32)c1` [GW784752X]: 22%; for `COc1cc2ncnc(Nc3ccc4c(cnn4Cc4ccccc4)c3)c2cc1OC.Cl` [GW282449A]: 68%.
Still for that read-out and setting: for `Cl.O=C(Nc1ccc(Oc2ccc3[nH]c(NC(=O)c4ccco4)nc3c2)cc1)Nc1cc(C(F)(F)F)ccc1F` [GW683134A] the value was 0.4%; for `CC(C)COC(=O)c1ccc2c(c1)/C(=C/Nc1ccc(S(N)(=O)=O)cc1)C(=O)N2` [GW416981X], 1.6%.
For the molecule `COc1ccc2[nH]c3c4[nH]c5ccc(OC)cc5c4c4c(c3c2c1)C(=O)NC4=O` [GW296115X], the “Percent Control” value was determined as 12%.
Still for that read-out and setting: the same measure for `COc1ccc2c(-c3ccnc(Nc4cccc(OC(F)(F)F)c4)n3)cnn2n1` [GW810372X]: 0%.
As for `COc1ccc2cc(-c3c(-c4ccncc4)nc(-c4ccc(S(C)(=O)=O)cc4C)n3C)ccc2c1` [SB-633825], the “Percent Control” value was 79%.
Consider `O=C1Nc2ccc(C(=O)c3ccco3)cc2C1=Cc1cc(Cl)c(O)c(Cl)c1` [GW406108X], for which the “Percent Control” value stood at 18%.
